In PubChem BioAssay AID743294 (Broad Institute, 2014):
Potency and affinity values are given separately. Calls of active or inactive are those of the source.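 How the source made its calls: active means compounds lowering fluorescence whose fitted half-maximal dose is at most twice the top valid dose; inconclusive means flat fit between -70% and -30%, or poor curve fit; inactive means the rest.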

Biological target: Caspase-8 (Homo sapiens) (UniProt Q14790)
Assay: inhibitors of purified CASP8 protease – biochemical, Z-IETD-R110 fluorescence, cherry-picked samples, selectivity assay for caspase-6 inhibitor project, dose response (AID 743294)

Caspase-8 (Homo sapiens), sequence (Q14790 whole entry, looked up): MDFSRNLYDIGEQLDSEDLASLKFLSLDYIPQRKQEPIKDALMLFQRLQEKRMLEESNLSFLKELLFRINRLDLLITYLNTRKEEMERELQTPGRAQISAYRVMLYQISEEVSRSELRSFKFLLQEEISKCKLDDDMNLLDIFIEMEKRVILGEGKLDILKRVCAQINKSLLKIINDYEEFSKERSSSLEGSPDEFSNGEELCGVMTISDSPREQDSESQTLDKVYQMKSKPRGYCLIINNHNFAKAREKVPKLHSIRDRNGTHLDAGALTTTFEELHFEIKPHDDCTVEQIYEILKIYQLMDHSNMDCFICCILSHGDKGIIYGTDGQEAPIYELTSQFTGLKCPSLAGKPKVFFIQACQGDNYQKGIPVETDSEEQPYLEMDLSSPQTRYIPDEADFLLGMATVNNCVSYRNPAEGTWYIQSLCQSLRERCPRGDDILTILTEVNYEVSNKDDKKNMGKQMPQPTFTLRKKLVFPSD

SMILES	outcome
CN1CCc2cc3c(c4c2C1Cc1ccccc1-4)OCO3 (configuration not stated)	inactive
CC(Cc1ccc(O)cc1)NCC(O)c1ccc(O)c(O)c1 (configuration not stated)	inactive
